About 83,000 compounds went through this panel and 20% of them were active in at least one assay; those are over-represented in the sample as a whole.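 Each cell line was grown in a 96-well plate and treated with one concentration of compound for 48 hours. Values below 10 were considered active.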 Active and inactive are the calls of the source.
Each molecule was assayed on NCI-H322M lung (assay: NCI-60 one-dose screen, 48 h (100 = growth as untreated, 0 = no growth, -100 = all killed)). Conditions: 10 µM unless noted.
With `CN(C(=O)CN1C(=O)/C(=C/c2ccco2)SC1=S)C1CCS(=O)(=O)C1` (stereo unspecified) the growth was 99.3% (inactive). `O=C(c1ccc(Cl)cc1)C1[C@H](c2ccccc2Cl)[C@@H](c2ccccc2)NC12C(=O)Nc1ccccc12` (stereo partly specified) was tested, and the growth was 12.5% (inactive). For `Cc1ccc(Nc2nnc(-c3c[nH]c4ccccc34)o2)c(C)c1`, the growth was 40.2% (inactive). For `Cc1ccccc1NC(=O)c1cccc(NC(=O)CCl)c1`, the growth was 101% (inactive). `Clc1ccc(CNc2nc(SCCN3CCOCC3)nc3c2cnn3CC(Cl)c2ccc(Br)cc2)cc1` (stereo unspecified) was tested, and the growth was 83.8% (inactive). `CCc1ccc(SC2c3cc(OC)ccc3Oc3nc(N)c(C#N)c(N)c32)cc1` (stereo unspecified) was tested, and the growth was -48% (active). For `O=C(N/N=C/c1ccc(B(O)O)s1)c1[nH]c2ccc(Br)cc2c1-c1ccccc1`, the growth was -79.1% (active). For `CCN1C(=O)N(CC)C2NNC(Sc3c(C(=O)O)c4ccccc4n(CC(C)C)c3=O)=NC21` (stereo unspecified), the growth was 56.2% (inactive). With `COc1ccc(/C=C/c2nc3ccccc3c(=O)n2CC(=O)Nc2ccccc2)cc1` the growth was 46.8% (inactive). In the case of `COc1ccc2[nH]c(=O)c(CSc3ccccc3Nc3nccc(-c4ccc5c(c4)OCO5)n3)cc2c1`, the growth is reported as 92.5% (inactive). For `Cc1ccc(Cl)cc1NC(=O)N/C(N)=N/c1nc2ccccc2s1`, the growth was 18.6% (inactive). In the case of `COc1ccc(OC)c(Cn2cc(C#N)c(N)c2C(=O)c2ccc(Br)cc2)c1`, the growth is reported as 85.8% (inactive). For `Cc1ccc(-c2cc(-c3ccccc3)[nH]c(=O)c2C#N)cc1`, the growth was 91.2% (inactive). For `Cc1ccc(C(C(=O)NC2CCCCC2)N(Cc2ccccc2Cl)C(=O)c2ccc(CN3CCOCC3)o2)o1` (stereo unspecified), the growth was 105% (inactive). With `CN(C)c1ccc(/C=C/c2n(Cc3ccc4ccccc4c3)c3ccccc3[n+]2Cc2ccc3ccccc3c2)cc1` the growth was -90% (active). For `Cc1nn(-c2ccccc2)c2nc(C)n(CC(=O)N/N=C/c3ccccc3O)c(=O)c12`, the growth was 29.4% (inactive). With `CC1=C(C)C(=O)C(N2CCSCC2)=CC1=O` the growth was 96.9% (inactive). With `NC(=O)c1ccc(-c2ccc3ncnc(N4CCc5cc(F)c(Cl)cc54)c3c2)cn1` the growth was 24.1% (inactive). `Cn1ncc2c(N)nc(Oc3ccccc3-c3ccccc3)nc21` was tested, and the growth was 72.2% (inactive). `C=CC[n+]1cccc2c3ccccc3ccc21` was tested, and the growth was 76.7% (inactive). In the case of `COc1ccc2nc(NC(=O)c3ccc(N(C)C)cc3)sc2c1`, the growth is reported as 64.7% (inactive). `O=C(N/N=C/c1ccoc1)c1[nH]c2ccc(Br)cc2c1-c1ccccc1` was tested, and the growth was -86.4% (active). With `O=C(Nc1ccc(-c2ccc3c(c2)NC(=O)/C3=C\c2ccc[nH]2)cc1)Nc1ccc(Cl)c(C(F)(F)F)c1` the growth was 50.6% (inactive). `CN1C(=O)/C(=C/c2ccco2)S/C1=N/c1nccs1` was tested, and the growth was 94.3% (inactive). `COc1cccc2nc(Nc3cccc(NC(=O)c4ccc(CN5CCN(C)CC5)c(C(F)(F)F)c4)c3)ccc12` was tested, and the growth was -100% (active). For `Fc1cccc(CNc2nc(SCCN3CCOCC3)nc3c2cnn3CC(Cl)c2ccc(Br)cc2)c1` (stereo unspecified), the growth was 81.7% (inactive). With `CCCCNc1ccc2c3c(cccc13)C(=O)N(c1cccc(-c3nn(-c4ccccc4)cc3-c3nc4ccccc4s3)c1)C2=O` the growth was 104% (inactive). For `N/C(=N\c1nc2ccccc2s1)NC(=O)Nc1ccccc1[N+](=O)[O-]`, the growth was 39.9% (inactive). With `Cc1ccc(C(=O)Nc2cc(-c3ccncc3)cc(C(F)(F)F)c2)cc1C#Cc1cnc2cccnn12` the growth was 79% (inactive). In the case of `CCN1C(=O)N(CC)C2NNC(Sc3c(C(=O)O)c4ccccc4n(CCC(C)C)c3=O)=NC21` (stereo unspecified), the growth is reported as 52.9% (inactive). `CC1=C(C(=O)OCc2ccccc2)C(c2ccc(N(C)C)cc2)n2c(nc3ccccc32)N1` (stereo unspecified) was tested, and the growth was 101% (inactive). For `COc1cc(/C=C/C(=O)c2cnn(-c3cc(=O)[nH]c4ccc(Br)cc34)c2C)cc(OC)c1OC`, the growth was 4.7% (active). With `S=C(Nc1ccc(OCc2nc3ccc(Cl)cc3[nH]2)cc1)NC1CCCCC1` the growth was 9.78% (active). With `Nc1nn2c(-c3cc4cc(Br)ccc4oc3=O)ccnc2c1N=Nc1ccc(S(N)(=O)=O)cc1` the growth was 78.3% (inactive). With `CCN(C(=O)CN1C(=O)/C(=C/c2ccco2)SC1=S)C1CCS(=O)(=O)C1` (stereo unspecified) the growth was 99.8% (inactive). For `Cn1cc(Nc2ncnc(-c3ccc(N4CCCC4)c(C#N)c3)n2)cn1`, the growth was 50.5% (inactive). With `O=C1Nc2ccccc2/C1=C\c1ccc(OCC(=O)c2ccc(Br)cc2)cc1` the growth was 87.5% (inactive). With `COc1cc(CNC(=O)C[C@H](C)CCC=C(C)C)ccc1OCc1cn(-c2ccc(Br)cc2)nn1` the growth was 99.6% (inactive).

The molecules below were run on HOP-62 NSCLC in the same assay as above. Conditions: 10 µM unless noted.
`CN(C(=O)CN1C(=O)/C(=C/c2ccco2)SC1=S)C1CCS(=O)(=O)C1` (stereo unspecified) was tested, and the growth was 123% (inactive). For `O=C(c1ccc(Cl)cc1)C1[C@H](c2ccccc2Cl)[C@@H](c2ccccc2)NC12C(=O)Nc1ccccc12` (stereo partly specified), the growth was -40.9% (active). `Cc1ccc(Nc2nnc(-c3c[nH]c4ccccc34)o2)c(C)c1` was tested, and the growth was 23.2% (inactive). `Cc1ccccc1NC(=O)c1cccc(NC(=O)CCl)c1` was tested, and the growth was 32.3% (inactive). With `Clc1ccc(CNc2nc(SCCN3CCOCC3)nc3c2cnn3CC(Cl)c2ccc(Br)cc2)cc1` (stereo unspecified) the growth was 58.6% (inactive). For `CCc1ccc(SC2c3cc(OC)ccc3Oc3nc(N)c(C#N)c(N)c32)cc1` (stereo unspecified), the growth was 1.33% (active). In the case of `O=C(N/N=C/c1ccc(B(O)O)s1)c1[nH]c2ccc(Br)cc2c1-c1ccccc1`, the growth is reported as -69.8% (active). For `CCN1C(=O)N(CC)C2NNC(Sc3c(C(=O)O)c4ccccc4n(CC(C)C)c3=O)=NC21` (stereo unspecified), the growth was 34.1% (inactive). `COc1ccc(/C=C/c2nc3ccccc3c(=O)n2CC(=O)Nc2ccccc2)cc1` was tested, and the growth was 2.16% (active). `COc1ccc2[nH]c(=O)c(CSc3ccccc3Nc3nccc(-c4ccc5c(c4)OCO5)n3)cc2c1` was tested, and the growth was 94.1% (inactive). In the case of `Cc1ccc(Cl)cc1NC(=O)N/C(N)=N/c1nc2ccccc2s1`, the growth is reported as -11.7% (active). With `COc1ccc(OC)c(Cn2cc(C#N)c(N)c2C(=O)c2ccc(Br)cc2)c1` the growth was 40.2% (inactive). With `Cc1ccc(-c2cc(-c3ccccc3)[nH]c(=O)c2C#N)cc1` the growth was 85.3% (inactive). With `Cc1ccc(C(C(=O)NC2CCCCC2)N(Cc2ccccc2Cl)C(=O)c2ccc(CN3CCOCC3)o2)o1` (stereo unspecified) the growth was 107% (inactive). For `CN(C)c1ccc(/C=C/c2n(Cc3ccc4ccccc4c3)c3ccccc3[n+]2Cc2ccc3ccccc3c2)cc1`, the growth was -63.3% (active). For `Cc1nn(-c2ccccc2)c2nc(C)n(CC(=O)N/N=C/c3ccccc3O)c(=O)c12`, the growth was 31.3% (inactive). `CC1=C(C)C(=O)C(N2CCSCC2)=CC1=O` was tested, and the growth was 99.1% (inactive). In the case of `NC(=O)c1ccc(-c2ccc3ncnc(N4CCc5cc(F)c(Cl)cc54)c3c2)cn1`, the growth is reported as 99.9% (inactive). In the case of `Cn1ncc2c(N)nc(Oc3ccccc3-c3ccccc3)nc21`, the growth is reported as 57.9% (inactive). `C=CC[n+]1cccc2c3ccccc3ccc21` was tested, and the growth was 44.9% (inactive). `COc1ccc2nc(NC(=O)c3ccc(N(C)C)cc3)sc2c1` was tested, and the growth was 92% (inactive). For `O=C(N/N=C/c1ccoc1)c1[nH]c2ccc(Br)cc2c1-c1ccccc1`, the growth was -70.6% (active). `O=C(Nc1ccc(-c2ccc3c(c2)NC(=O)/C3=C\c2ccc[nH]2)cc1)Nc1ccc(Cl)c(C(F)(F)F)c1` was tested, and the growth was 44.1% (inactive). For `CN1C(=O)/C(=C/c2ccco2)S/C1=N/c1nccs1`, the growth was 108% (inactive). In the case of `COc1cccc2nc(Nc3cccc(NC(=O)c4ccc(CN5CCN(C)CC5)c(C(F)(F)F)c4)c3)ccc12`, the growth is reported as -78.5% (active). For `Fc1cccc(CNc2nc(SCCN3CCOCC3)nc3c2cnn3CC(Cl)c2ccc(Br)cc2)c1` (stereo unspecified), the growth was 44.9% (inactive). For `CCCCNc1ccc2c3c(cccc13)C(=O)N(c1cccc(-c3nn(-c4ccccc4)cc3-c3nc4ccccc4s3)c1)C2=O`, the growth was 107% (inactive). For `N/C(=N\c1nc2ccccc2s1)NC(=O)Nc1ccccc1[N+](=O)[O-]`, the growth was 30.1% (inactive). In the case of `Cc1ccc(C(=O)Nc2cc(-c3ccncc3)cc(C(F)(F)F)c2)cc1C#Cc1cnc2cccnn12`, the growth is reported as 44.3% (inactive). With `CCN1C(=O)N(CC)C2NNC(Sc3c(C(=O)O)c4ccccc4n(CCC(C)C)c3=O)=NC21` (stereo unspecified) the growth was 27.3% (inactive). With `CC1=C(C(=O)OCc2ccccc2)C(c2ccc(N(C)C)cc2)n2c(nc3ccccc32)N1` (stereo unspecified) the growth was 83.6% (inactive). With `COc1cc(/C=C/C(=O)c2cnn(-c3cc(=O)[nH]c4ccc(Br)cc34)c2C)cc(OC)c1OC` the growth was -9.41% (active). For `S=C(Nc1ccc(OCc2nc3ccc(Cl)cc3[nH]2)cc1)NC1CCCCC1`, the growth was -20.7% (active). With `Nc1nn2c(-c3cc4cc(Br)ccc4oc3=O)ccnc2c1N=Nc1ccc(S(N)(=O)=O)cc1` the growth was 41.8% (inactive). With `CCN(C(=O)CN1C(=O)/C(=C/c2ccco2)SC1=S)C1CCS(=O)(=O)C1` (stereo unspecified) the growth was 123% (inactive). With `Cn1cc(Nc2ncnc(-c3ccc(N4CCCC4)c(C#N)c3)n2)cn1` the growth was 90.3% (inactive). With `O=C1Nc2ccccc2/C1=C\c1ccc(OCC(=O)c2ccc(Br)cc2)cc1` the growth was 104% (inactive). `COc1cc(CNC(=O)C[C@H](C)CCC=C(C)C)ccc1OCc1cn(-c2ccc(Br)cc2)nn1` was tested, and the growth was 65.1% (inactive).

— PubChem BioAssay (NCI)
